# An excerpt weighted towards active compounds, which were near 11% of everything screened.
# PNC assembly inh – perinucleolar compartment assembly inhibition | activity change (PNC), negative = inhibition, % at 10 µM | AID 2417 | hit rate 3.1% among 140,000 | PC3M PTB-GFP, PNC prevalence imaging, 16 h; active compounds read low;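 active = readout at or below -70, meaning at least 70% loss of cells showing the perinucleolar compartment, a nuclear body marking cancer cells; inconclusive = readout between -30 and a set limit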;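 also: plate controls were DMSO wells for no effect and camptothecin positive control wells for full effect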
#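 PC3M cells stably expressing PTB-GFP, 750–1000 cells/well, treated 16 h at 37 °C with compound (23 nl of library stock), in duplicate. After paraformaldehyde fixation and Hoechst stain, imaged at 20x; PNC prevalence scored by image analysis.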
# ALDH1A1 block – ALDH1A1 (human) enzyme inhibition; P00352; Purified ALDH1A1, NADH fluorescence, propionaldehyde substrate; Potency, µM (highest dose often 75.3 µM), without a hit: at the top dose activity, negative = inhibition, actives largely listed as inhibitors; hit rate 7.3% among 220,000; AID 1030;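 also: potency is read from the fitted curve at half-maximal effect; plate controls were no enzyme wells and a reference inhibitor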
# KDM4E inh – JMJD2E (human) inhibition; hit rate 1.6% among 230,000; AID 2147; JMJD2E catalytic domain, FDH-coupled NADH fluorescence (FDH is formaldehyde dehydrogenase); Potency, µM (highest dose often 57.1 µM), without a hit: top-dose activity change, negative = inhibition, usual class: inhibitors;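 also: potency is read from the fitted curve at half-maximal effect; 0% = wells with enzyme and -100% = buffer wells without enzyme; nearly all actives have a fitted effect of over 50% in size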
# Target sequence (B2RXH2 1-337 limits assumed): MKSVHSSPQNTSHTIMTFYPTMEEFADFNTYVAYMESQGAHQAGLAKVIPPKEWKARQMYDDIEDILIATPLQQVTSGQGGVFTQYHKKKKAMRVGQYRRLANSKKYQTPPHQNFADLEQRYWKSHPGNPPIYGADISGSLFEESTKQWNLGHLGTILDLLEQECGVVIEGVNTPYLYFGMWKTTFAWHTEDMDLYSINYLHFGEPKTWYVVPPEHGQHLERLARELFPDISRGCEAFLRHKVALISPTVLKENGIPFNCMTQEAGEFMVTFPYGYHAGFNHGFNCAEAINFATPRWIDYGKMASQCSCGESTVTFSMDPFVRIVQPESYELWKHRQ
# HPGD inh – inhibitors of human 15-hydroxyprostaglandin dehydrogenase (HPGD); P15428; hit rate 4.3% among 150,000; Potency, µM, without a hit: at the top dose activity change, negative = inhibition, hits mostly inhibitors; purified HPGD, NADH fluorescence kinetic, PGE2 substrate; also: potency is read from the fitted curve at half-maximal effect
# Target sequence (P15428 whole entry, looked up): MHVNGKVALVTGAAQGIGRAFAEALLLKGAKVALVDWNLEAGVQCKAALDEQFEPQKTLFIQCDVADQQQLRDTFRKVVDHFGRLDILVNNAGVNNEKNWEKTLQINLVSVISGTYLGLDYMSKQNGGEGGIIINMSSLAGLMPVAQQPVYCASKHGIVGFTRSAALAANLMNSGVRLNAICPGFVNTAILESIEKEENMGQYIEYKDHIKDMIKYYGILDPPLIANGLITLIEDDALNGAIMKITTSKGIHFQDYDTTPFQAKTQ
#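 NADH formation kinetics: reaction with 30 uM PGE2 and 1 mM NAD+ (final), 20 nM enzyme, Tris-HCl pH 8 with Tween 20, after 15 min compound preincubation at room temperature. Fluorescence change, last versus first of five reads.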
# An asterisk follows results filed as active; ? = inconclusive; nt = no result given; ! = a repeat was not active; [ ] = remark or other dose. Unless noted, calls follow the shape of the dose curve; as a rule, active = well fitted inhibition curve with a large enough effect (not every such curve was filed as active); inconclusive = small, poorly fitted or top-dose-only effect, or another doubt; inactive = no such curve, though single readings can be large or run the other way. Unless noted, % is scaled to controls: 0 for no effect and ±100 for the full control effect.
SMILES,PNC assembly inh,ALDH1A1 block,KDM4E inh,HPGD inh
CC(c1ccc(F)cc1)n1cc(C(=O)NCc2ccc3c(c2)OCO3)nn1 (stereo not drawn),-90*,1%,-2%,nt
O=c1[nH]c(=O)n(-c2ccc(Cl)cc2)c(O)c1C=Nc1ccc(S(=O)(=O)Nc2nccs2)cc1,?,?,?,22µM*
Cc1cccc(C)c1OCc1n[nH]c(=S)n1N,nt,25µM*,-16%,nt
COC1=CC(=O)O[C@@H](/C=C/c2ccccc2)C1,nt,13µM*,nt,-9%
C=C(c1ccccc1)P(=O)(O)O,-113*,13%,0%,-4%
CCC[N+](=O)[O-],nt,8%,nt,-5%
O=C(C1CCC(=O)N1C1CCCC1)N1CCC2(CC1)OCCO2 (stereo not drawn),-21,-7%,0%,-12%
O=C(O)[C@H]1[O][Sb][O][C@@H](C(=O)O)C1O (stereo partly drawn),nt,9%[13.5 µM],nt,-3%
ClC(Cl)(Cl)C(Cl)(Cl)Cl,nt,9%,nt,-9%
S=C1Nc2ccccc2Sc2ccccc21,nt,10µM*,-9%,nt
COc1cccc(/C=N/NC(=O)c2c(C)nc3ccc(Br)cn23)c1,nt,?,-20%,nt
COc1ccc2c(c1)c(CCN1CCOCC1)c(C)n2C(=O)c1cccc(Cl)c1Cl,nt,-10%,1%,28µM*
CCCCOC(=O)CCN1C(=O)/C(=C2\SC(=S)N(CCC(=O)OCCCC)C2=O)SC1=S,?,14µM*,-3%,-10%
CCC(C)N1C(=O)/C(=C\c2cc3c4c(c2)CCCN4CCC3)C(=O)NC1=S (stereo not drawn),11,0.32µM*,?,22µM*
CC1=CC(c2ccccc2)NC(=S)N1 (stereo not drawn),131,7.1µM*,-2%,13µM*
O=c1[nH]cnc2[nH]cc(CN3CCCCC3)c12,nt,4%[13.5 µM],nt,0%
O=C1OC(=O)C2C3CCC(O3)C12 (stereo not drawn),nt,-6%,22µM*!,-6%
CCOC(=O)c1c(/N=C/c2c(O)n(-c3ccc(F)cc3)c(=S)[nH]c2=O)sc2c1CCCC2,-11,18µM*,1%,0%
CCN1CCN(c2ccc([N+](=O)[O-])cc2C=C2C(=O)NC(=O)NC2=O)CC1,26,-1%,-12%,-11%
CCOC(=O)C1CCN(/C=C2/C(=O)NC(=O)N(Cc3ccco3)C2=O)CC1,?,3.5µM*,-6%,-14%
CN1CCN(c2ccc(NC(=O)Oc3ccccc3)cc2)CC1,35,2%,-3%,0%
O=[N+]([O-])CCO,nt,18µM*,nt,-11%
COc1ccc(OCc2n[nH]c(=S)n2Cc2ccco2)cc1,nt,?,-30%,nt
C[C@]12C/C(=C/O)C(=O)C[C@@H]1CC[C@@H]1[C@@H]2CC[C@@]2(C)[C@H]1CC[C@]2(C)O,nt,0.071µM*,nt,-6%
CN(C)C1C(=O)C(C(N)=O)=C(O)[C@@]2(O)C(=O)C3=C(O)c4c(O)cccc4[C@@](C)(O)C3CC12 (stereo partly drawn),nt,-9%,2.5µM*,-21%
SMILES,PNC assembly inh,ALDH1A1 block,KDM4E inh,HPGD inh
COc1ccc(OC)c(N2C(=O)NC(=O)/C(=C/c3ccc([N+](=O)[O-])s3)C2=O)c1,nt,?,25µM*,nt
N#CC1(c2ccccc2)CCN(C2CC(=O)N(c3cccc(F)c3)C2=O)CC1 (stereo not drawn),nt,?,3%,nt
Cc1ccc(N2C(=O)NC(=O)/C(=C\C=C\c3ccco3)C2=O)cc1C,34,?,-11%,10µM*
ClCC(Cl)CCl,nt,14%,nt,-5%
Cc1nn(Cc2ccccc2)c(C)c1C(=O)OCC(=O)NCc1ccco1,-12,15%,0%,-10%
CC(O)(CS(=O)(=O)c1ccccc1)C(=O)Nc1cccc(C(F)(F)F)c1 (stereo not drawn),17,25%,1%,0.0018µM*
CCN(CC)CCN=Cc1c(O)n(Cc2ccccc2)c(=O)[nH]c1=O,41,8%,-4%,35µM*
CC1(C)[C@@H]2CC[C@]1(C)CN(CCC[N+](C)(C)C)C2,nt,9%[13.5 µM],nt,1%
Cc1ccc2c(c1)C1CN(C)CCC1N2C(=O)c1ccc(Br)o1 (stereo not drawn),-17,22µM*,-3%,-16%
CCOC(=O)c1ccc(N2C(=O)CC(N3CCC(O)(c4ccc(Br)cc4)CC3)C2=O)cc1 (stereo not drawn),50,1.6µM*,-1%,?
CCCCCCn1c(O)c(C=NCCN2CCOCC2)c(=O)[nH]c1=O,-114*,3%,13%,-6%
CC[C@@H]1CN2CCc3cc(OC)c(OC)cc3[C@@H]2C[C@@H]1C[C@H]1NCCc2cc(OC)c(OC)cc21,nt,-6%,-3%,0%
Cc1ccccc1-n1c(O)c(/C=N/Nc2nc3c(c(=O)n(C)c(=O)n3C)n2C)c(=O)[nH]c1=S,25,13µM*,?,-19%
ClCCCCl,nt,17%,nt,-5%
O=c1[nH]c(O)c(N=Nc2cc([N+](=O)[O-])ccc2O)c(=O)[nH]1,nt,20µM*,165%,nt
CCCCCn1c(Sc2ccccc2)nc2c1c(=O)[nH]c(=O)n2C,21,?,8%,-7%
CC(=O)OC1=CC2=CC[C@H]3[C@H]4CCC(=O)[C@@]4(C)CC(=O)[C@]3(S)[C@]2(C)CC1,nt,4.5µM*,nt,-4%
CN1CC[C@@]2(C)c3cc(OC(=O)Nc4ccccc4)ccc3N(C)[C@@H]12,nt,11µM*,nt,nt
Cc1c([C@@H](C)C2NC[C@H](C)C[C@@H]2O)ccc2c1C[C@@H]1[C@H]2CC=C2C[C@@H](O)CC[C@@]21C (stereo partly drawn),nt,-2%[13.5 µM],nt,-11%
Cc1cc(O)c2c(c1)C(=O)c1cc(O)cc(O)c1C2=O,nt,22µM*,3%,-29%
O=C(c1c[nH]c(C(=O)C(Cl)(Cl)Cl)c1)c1ccccc1Cl,-25,?,-3%,14µM*
O=c1[nH]c(=O)n(Cc2ccccc2)c(O)c1C=NCCN1CCOCC1,?,?,5%,32µM*
CC(C)(C)n1cccc1/C=C1\C(=O)NC(=O)N(c2ccccc2)C1=O,-10,1.4µM*,4%,2%
CC(=O)OC1CCC23C(=O)OC45CCC(C6=CC(=O)OC6)C4(C)CCC2C5CCC3(O)C1 (stereo not drawn),nt,1%,-3%,0%
Cc1onc(-c2ccccc2)c1C(=O)NC1C(=O)N2C(C(=O)O)C(C)(C)S[C@@H]12 (stereo partly drawn),nt,-11%,-4%,-6%
SMILES,PNC assembly inh,ALDH1A1 block,KDM4E inh,HPGD inh
CCN(CC)CCOC(=O)c1ccc(N=Cc2c(O)[nH]c(=O)[nH]c2=O)cc1,-11,-3%,-6%,-10%
CN(C(=O)Oc1cccc2cccnc12)c1ccccc1,?,-1%,1%,-5%
COc1ccc(S(=O)(=O)Nc2cc([N+](=O)[O-])ccc2OC)cc1,32,?,-9%,-22%
CC(=O)O[C@H]1C[C@@H](O[C@@H]2[C@H](C)O[C@H](O[C@@H]3[C@H](C)O[C@H](O[C@@H]4CC[C@@]5(C)[C@@H](CC[C@]6(C)[C@]5(C)C[C@H](O)[C@]5(C)[C@@H](C7=CC(=O)OC7)CC[C@@]56O)C4)C[C@@H]3O)C[C@@H]2O)O[C@@H](C)[C@H]1O[C@H]1O[C@@H](CO)[C@@H](O)[C@@H](O)[C@@H]1O,nt,25%[20.9 µM],6%[25.5 µM],-12%
NC(=O)c1ncn(C2OC(CO)C(O)C2O)n1 (stereo not drawn),nt,-10%,-2%,-13%
CC(=O)c1ccc2c(c1)C1C(Cl)C(Sc3ccccc3[N+](=O)[O-])CC1C(c1ccccc1)N2 (stereo not drawn),-97*,7.9µM*,-12%,-25%
Cc1ccc(-n2c(O)c(C=Nc3ccc(Br)cn3)c(=O)[nH]c2=O)cc1,nt,-8%,?,nt
C#C[C@@]1(O)CC[C@@H]2[C@@H]3CCC4=CC(=O)CC[C@@]4(C)[C@H]3CC[C@]21C,nt,-4%[20.9 µM],-2%[25.5 µM],-2%

# Screens: PubChem BioAssay, National Center for Advancing Translational Sciences (NCATS)
